In the library only some 5.4% were active in any assay of this set; here they are far more common.
Lassa entry inh: inhibitors of Lassa virus binding or cell entry; Lassa virus pseudotype entry inhibition, cell reporter; Potency, µM (doses to about 37.9 µM), without a hit: at the top dose activity change, negative = inhibition, usual class: inhibitors; 1.2% of 300,000 active; calls by dose curve; tested in HEK293 cells; also: nearly all actives have a fitted effect of over 50% in size
Marburg entry inh: Marburg virus entry inhibition; 1.8% of 300,000 active; Potency, µM (highest dose often 37.8 µM), inactives show at the highest dose activity change, negative = inhibition, most hits filed as inhibitors; AID 540276; Marburg virus pseudotyped entry inhibition, cell reporter; calls by dose curve; tested in HEK293 cells
Sm TGR block: S. mansoni TGR enzyme inhibition; purified TGR, DTNB reduction, TNB absorbance 405 nm; Potency, µM (series often up to 114 µM), for the others: at the top dose activity change, negative = inhibition, hits mostly inhibitors; 3% of 360,000 active; AID 485364; active = well fitted inhibition curve with a large enough effect; inconclusive = small, poorly fitted or top-dose-only effect; inactive = no such curve, though single readings can be large or run the other way; also: nearly all actives have a fitted effect of over 60% in size
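First, TGR (20 nM dispensed) and NADPH were mixed with compound. Second, a 15 min room-temperature incubation followed. Third, further NADPH and then DTNB were added to start the reaction. Finally, TNB absorbance was monitored kinetically.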
Vaccinia Venus: vaccinia inhibition (Venus reporter); Vaccinia virus Venus reporter expression, fluorescence; Potency, µM (highest dose often 36.5 µM), for inactives: at the highest dose activity change, negative = inhibition, most hits filed as inhibitors; 0.46% of 330,000 active; calls by dose curve; tested in A549 cells; also: nearly all actives have a fitted effect of over 30% in size
Vaccinia mCherry: vaccinia inhibition (mCherry reporter); AID 720579; Vaccinia virus mCherry reporter infection, fluorescence; Potency, µM (titrated, usually from 36.5 µM), inactives show at the top dose activity change, negative = inhibition, most hits filed as inhibitors; 0.63% of 310,000 active; calls by dose curve; tested in A549 cells; also: nearly all actives have a fitted effect of over 35% in size
FMDV antiviral: foot and mouth disease virus antiviral activity; FMDV antiviral cell-based qHTS; Potency, µM (titrated, usually from 57.9 µM), for inactives: at the highest dose activity change, negative = inhibition, usual class: inhibitors; 1.2% of 410,000 active; AID 1159524; calls by dose curve; tested in HEK293T cells; also: read-out not given here; nearly all actives have a fitted effect of over 45% in size
Numbers without * were called inactive; i = inactive; ? = inconclusive; . = no result given; ! = not confirmed by another sample; [ ] = dose if it differs, or a comment. % is scaled to controls: 0 for no effect and ±100 for the full control effect; potency is read from the fitted curve at half-maximal effect.

SMILES	Lassa entry inh	Marburg entry inh	Sm TGR block	Vaccinia Venus	Vaccinia mCherry	FMDV antiviral
O=C(Cc1ccccc1)N(Cc1cccnc1)c1nc2ccc(F)cc2s1	-12%[46.1 µM]	.	15%	-10%	-2%	-3%
COC(=O)c1c(NC(NC(C)=O)C(Cl)(Cl)Cl)sc2c1CCCC2 (centres undefined)	-18%	?	4%	-28%	-4%	35µM*
C/C(=N\NS(=O)(=O)c1ccc(C)c([N+](=O)[O-])c1)c1ccc2c(c1)OCO2	.	.	-21%	.	.	13%
CC(C)(C)c1ccc(/C=C/C(=O)Nc2ccc3c(c2)OCCO3)cc1	6.5µM*	-27%	.	.	.	.
O=C(NCC(c1ccco1)S(=O)(=O)c1cccs1)c1ccccc1 (centres undefined)	2%[46.1 µM]	.	0.32µM*	-16%	-12%	15%
CCC(=O)N1CCC1(C)C(=O)NCc1ccccc1SC (centres undefined)	.	.	.	-3%	32%	4%
O=C(c1ccc(Cl)cc1)[C@@H]1[C@@H]2C(=O)N(c3ccccc3)C(=O)[C@@H]2C2c3ccccc3C=NN21 (some centres undefined)	10%	25%	-9%	.	.	0%
Nc1cc(=O)nc(SCC(=O)Nc2ccc(F)cc2)n1-c1cccc(Cl)c1	-2%[46.1 µM]	?	-1%	-8%	-3%	-7%
COc1ccc(CNC(=O)CN(Cc2ccc(Cl)cc2)S(=O)(=O)c2ccccc2)cc1	?	?	6%	.	.	28µM*
COc1ccc(CCNC2=C(Cl)C(=O)N(CCc3ccc(OC)c(OC)c3)C2=O)cc1OC	?	?	-13%	-10%	-10%	10µM*
COc1cccc(C(=O)NN2C(=O)C3C4C=CC(O4)C3C2=O)c1 (centres undefined)	9%	26%	20µM*	-20%	-28%	8%
O=C(NC1=NCCS1)C1CCN(S(=O)(=O)c2ccc(Cl)cc2)CC1	.	.	50µM*	.	.	-8%
Nc1ccc(Cc2nc3cc4ccccc4cc3[nH]2)cc1	2.6µM*	?	8%	14%	5.6µM*	.
CCOC(=O)C1(CCOc2ccccc2)CCN(Cc2cc(OC)ccc2OC)CC1	.	.	-10%	.	.	?
C=C1C(=O)[C@]23C[C@H]1CCC2[C@@]1(C)C(C[C@@H]3O)[C@](C)(C(=O)OC)CC[C@@H]1O (some centres undefined)	.	.	.	?	8.9µM*	20µM*
CCOc1ccc(-n2c(-c3ccccc3)c(C)n3c4c(=O)n(C)c(=O)n(C)c4nc23)cc1	16%[46.1 µM]	?	4%	0%	-1%	-18%
O=S(=O)(NCc1nc2cccnc2n1Cc1ccccc1Cl)c1ccc(F)c(Cl)c1	-16%[46.1 µM]	.	-1%	-12%[7.34 µM]	-22%[7.34 µM]	13%
CCC(Oc1ccccc1)C(=O)Nc1cc(-c2ccccc2OC)nn1-c1ccccc1 (centres undefined)	-16%[46.1 µM]	.	6%	2%	-16%	-20%
COCCCN=C1NN=C(c2cc(C)n(Cc3ccco3)c2C)CS1	?	16µM*	-6%	.	.	4%
O=C(NCc1cccnc1)c1nn(-c2ccc(Cl)cc2)nc1CO	-15%[46.1 µM]	?	1%	-11%	-3%	?
CCCCn1c(CCC)nc([N+](=O)[O-])c1Sc1ccc(Cl)cn1	?	?	22µM*	.	.	?
CCOc1ccccc1NC(=O)CC1(CC(=O)N2CCOCC2)CCCC1	-9%	5%[46.1 µM]	40µM*	-6%	-14%	-31%
COC(=O)c1ccccc1S(=O)(=O)NNC(=O)C12CC3CC(CC(C3)C1)C2	.	.	.	.	.	14%
NC(=O)CSC1=N/C(=C\c2ccco2)C(=O)N1c1ccc(OC(F)F)cc1	.	.	45µM*	.	.	?
O=C(Nc1ccc(-c2nc3ccccc3s2)cc1)c1cc(-n2cnnc2)ccc1Cl	?	?	7%	7.9µM*	?	.
SMILES	Lassa entry inh	Marburg entry inh	Sm TGR block	Vaccinia Venus	Vaccinia mCherry	FMDV antiviral
CC(C)c1nn2c(=O)cc(COC(=O)c3ccccc3NC(=O)COc3ccccc3)nc2s1	29%[46.1 µM]	.	2%	-12%	i	13%
C=CCSc1nc(O)c(C2OC(=O)c3c2ccc(OC)c3OC)c(=O)n1-c1ccccc1 (centres undefined)	.	.	4µM*	0%[7.34 µM]	i[7.34 µM]	-5%
CCOc1ccc(-c2nonc2NC(=O)c2oc3ccc(F)cc3c2C)cc1	-5%[46.1 µM]	?	-10%	?	?	3%
O=C(CCCc1nc2ccccc2s1)N1CCN(S(=O)(=O)c2cccs2)CC1	?	10µM*	12%	-14%	-22%	?
Cc1ccc(-c2ccc(CCC(=O)O)n2NC(=O)c2cccs2)cc1	17%	?	-24%	-9%	-21%	9%
NC1=NC[C@H](CC2CCCCC2)N1CCc1cc(C(F)(F)F)cc(C(F)(F)F)c1	.	.	8%	10µM*	?	?
COc1cc2cc(CCCOC(=O)c3ccc(F)cc3)oc(=O)c2cc1OC	.	.	?	-17%	7%	-14%
COc1ccc(-n2nc3c(N4CCC(C(=O)NCc5cccc(F)c5)CC4)nnc(C)c3c2C)cc1	-6%[46.1 µM]	.	-14%	28µM*	?	-30%
C=C(C)C(=O)OC1(C(F)(F)F)Oc2cc(C)ccc2NC1=O (centres undefined)	-20%	?	40µM*	-17%	-23%	-29%
COC(=O)Nc1ccc(S(=O)(=O)N2CCC(Cc3ccccc3)CC2)cc1	21µM*	?	3%	.	.	-25%
COc1ccc(C2C=C(c3ccccc3)Nc3nc(NC(C)=O)nn32)cc1 (centres undefined)	4%[46.1 µM]	?	20µM*!	-14%	-10%	10%
COc1cc(Nc2ncc3c(n2)CCN(Cc2cc(F)cc(F)c2)C3)cc(OC)c1	?	.	-7%	-11%	-24%	-25%
CCOC(=O)c1c(C)[nH]c(C)c1C(=O)COC(=O)/C=C/c1ccc(OC(F)F)cc1	11µM*	?	3%	?	-22%	?
Fc1ccc(C2=CC(c3ccco3)n3ncnc3N2)cc1 (centres undefined)	9%	9%	?	-4%	-7%	-18%
O=C1NN(c2ccc(F)cc2)C(=O)/C1=C\C=C\c1ccco1	11%	5%	?	-10%	-10%	-4%
COc1cccc(CNC(=O)c2c(OC)cc(=O)n3c2CCN(C(=O)c2csc(C)n2)CC3)c1	.	.	.	-10%	-15%	20%
Cc1cc(C)cc(-n2c(SCC(=O)Nc3ccccc3F)nc3c(oc4ccccc43)c2=O)c1	.	-27%[46.1 µM]	2%	-9%	-11%	-16%
Cc1ccc(NC(=O)C2CCCN(S(=O)(=O)c3cccc4cccnc34)C2)c(Br)c1 (centres undefined)	-20%[46.1 µM]	.	5%	-17%	-16%	-25%
CC(C)c1nn2c(=O)cc(COC(=O)c3cccs3)nc2s1	?	.	2%	10%	7%	11%
CC(=O)OC[C@H]1O[C@H](CC=NOC[C@@H](O)COCc2ccco2)C=C[C@H]1OC(C)=O	.	1%[14.2 µM]	.	.	.	.
Cn1nnnc1N=N/C(=N/Nc1ccccc1)c1ccccc1	?	1µM*	-12%	-29%	?	-6%

From PubChem BioAssay
